About 83,000 compounds went through this panel and 20% of them were active in at least one assay; those are over-represented in the sample as a whole.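 Compound tested at a single concentration for 48 hours in 96-well plates; a percent growth value below 10 was scored as active.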 Unmarked numbers belong to inactive results. Active and inactive are the calls of the source.
Columns and labels:
Assay in all cases: NCI-60 one-dose screen, 48 h (100 = growth as untreated, 0 = no growth, -100 = all killed)
Details in all cases: 10 µM unless noted
SK-MEL-2 melanoma = tested on: SK-MEL-2 melanoma
EKVX NSCLC = tested on: EKVX NSCLC
SN12C renal = tested on: SN12C renal
UO-31 renal = tested on: UO-31 renal
TK-10 renal = tested on: TK-10 renal
ACHN renal = tested on: ACHN renal
A498 renal = tested on: A498 renal
CCRF-CEM leukemia = tested on: CCRF-CEM leukemia
MOLT-4 leukemia = tested on: MOLT-4 leukemia
CAKI-1 renal = tested on: CAKI-1 renal

SMILES | growth (SK-MEL-2 melanoma) | growth (EKVX NSCLC) | growth (SN12C renal) | growth (UO-31 renal) | growth (TK-10 renal) | growth (ACHN renal) | growth (A498 renal) | growth (CCRF-CEM leukemia) | growth (MOLT-4 leukemia) | growth (CAKI-1 renal)
Clc1ccc2c(NCCNC34CC5CC(CC(C5)C3)C4)ccnc2c1 | -88% (active) | -67.5% (active) | -74.5% (active) | -98.6% (active) | -94.7% (active) | -95.8% (active) | -94.2% (active) | 4.53% (active) | -23.1% (active) | 
COc1cc(C2CC(c3ccc(F)cc3)=Nc3c(N)nc(N)nc3N2)ccc1Oc1nc(Nc2ccc(F)cc2)nc(N(C)C)n1 (configuration not stated) | 19.2% | 56.4% | 79.7% | 48% | 88.7% | 51.4% | 74% | 44.2% | 1.16% (active) | 
COc1ccc(-c2nc3ccc(-c4nnc(SCc5ccccc5)o4)cc3[nH]2)cc1OC | 66.4% | 58.1% | -2.42% (active) | -8.65% (active) | 23% | -45.4% (active) | 117% | 76.4% | 78.8% | 
COc1ccc(NC(=O)Cn2c(/C=C/c3cccc(Br)c3)nc3ccccc3c2=O)cc1 | 80.3% | 81.8% | 5.79% (active) | -60.6% (active) | -39.4% (active) | -51.1% (active) | -51.1% (active) | 86.8% | 86.5% | 
COc1ccc2[nH]c(O)c(N=Nc3nc(-c4ccc(Br)cc4)cs3)c2c1 | 21.1% | 6.08% (active) | -46.4% (active) | 0.841% (active) | 33.4% | -64.2% (active) | -78% (active) | 14.7% | -17.7% (active) | 
COc1cc(CNC(=O)C[C@H](C)CCC=C(C)C)ccc1OCc1cn(-c2ccc(Cl)cc2Cl)nn1 | 71.7% | 81.1% | 64.8% | 60.5% | 68.7% | 61.1% | 59% | 116% | 84% | 
CC[C@@]12CC(C(=O)OC)=C3Nc4cc5c(cc4[C@@]34CCN(C[C@H]3O[C@H]31)[C@@H]24)[C@@H]1[C@H](O5)[C@@H](O)[C@@]2(CC)CC(C(=O)OC)=C3Nc4cc(O)ccc4[C@@]34CCN1[C@@H]24 | -70.4% (active) | -14.9% (active) | -16.8% (active) | -66.2% (active) | -41.1% (active) | -26.4% (active) | -77.1% (active) | 2.67% (active) | -15.9% (active) | 
CC1CCc2c(sc3nc(SCC(=O)c4cccc(Br)c4)n(-c4ccccc4)c(=O)c23)C1 (configuration not stated) | 99.2% | 66.2% | 32.8% | 16.6% | -21.6% (active) | -60.6% (active) | 114% | 35.3% | 28.6% | 
CC1=C(C(=O)Nc2ccccc2)C(c2cccc3ccccc23)n2c(nc3ccccc32)N1 (configuration not stated) | 99.7% | 67.4% | 18.5% | 59% | 81% | 27.6% | 102% | 65.4% | 67.5% | 
O=C(NC(=S)N1CCN(c2ncnc3c2cnn3-c2ccccc2)CC1)c1ccc(F)cc1 | 91.6% | 86.2% | 64.9% | 74.4% | 140% | 79.6% | 124% | 63.2% | 45.2% | 
N/C(=N\c1nc2ccc([N+](=O)[O-])cc2s1)NC(=O)Nc1ccccc1Cl | 88.1% | 58.4% | 25.5% | -32.1% (active) | 17.8% | -41.4% (active) | -5.78% (active) | 74.9% | 83.5% | 
Fc1ccccc1CNc1nc(SCCN2CCOCC2)nc2c1cnn2CC(Cl)c1ccc(Br)cc1 (configuration not stated) | 31.1% | 49% | 53.2% | -6.44% (active) | 58.9% | 25.1% | 53.8% | 22.4% | -25.2% (active) | 
Nc1nn2c(-c3cc4cc(Br)ccc4oc3=O)ccnc2c1N=Nc1ccc(S(N)(=O)=O)cc1 |  | 91.9% | 74% | 76.6% | 114% | 95.7% | 149% | 82.3% | 89.9% | 81%
CCN(C(=O)CN1C(=O)/C(=C/c2ccco2)SC1=S)C1CCS(=O)(=O)C1 (configuration not stated) | 99.2% | 98% | 106% | 83.6% | 121% | 114% | 105% | 105% | 103% | 
O=C(Nc1ccc(-c2ccc3c(c2)NC(=O)/C3=C\c2ccc[nH]2)cc1)Nc1ccc(Cl)c(C(F)(F)F)c1 | 34.2% | 25.3% | 19.4% | 36.1% | 42.1% | 37.3% | 39.2% | 27.4% | 9.33% (active) | 
Cc1cc(C(NC(=O)CCCCCNc2cccc3c2C(=O)N(C2CCC(=O)CC2=O)C3=O)c2cccc(N(C)C)c2)c(O)c2ncccc12 (configuration not stated) | -1.61% (active) | 7.79% (active) | 10.2% | 8.84% (active) | 42.4% | 14.7% | 26.9% | -19.4% (active) | -0.125% (active) | 
Cn1cc(-c2cc(N)n3nc(-c4c[nH]c5ccccc45)cc3n2)c2cc(F)ccc21 | 51.6% | 60.2% | 47.1% | 59.7% | 50.6% | 31.7% | 99% | -0.0318% (active) | 25.7% | 
O=C(NC(=S)N1CCN(c2ncnc3c2cnn3-c2ccccc2)CC1)c1ccc(Br)cc1 | 87.4% | 76.4% | 48.4% | 70.7% | 127% | 69.2% | 104% | 81.2% | 81.5% | 
FC(F)(F)c1cc2c(Cl)ncnc2n1CCN1CCOCC1 | 47.7% | 92.8% | 75.6% | -92.7% (active) | 102% | -45.4% (active) | 116% | 36.6% | 20.2% | 
c1n[nH]cc1-c1nc2ccc3[nH]ncc3c2c2c1CC1(CC2)COC1 | 18.3% | 78.6% | 38.9% | 95.7% | 49.2% | 54.6% | 38.6% | 30.3% | 32.8% | 
CCCCNc1ccc2c3c(cccc13)C(=O)N(NCC(O)COc1ccc3c(C)cc(=O)oc3c1)C2=O (configuration not stated) | 96.9% | 77.4% | 94.5% | 43.5% | 153% | 86.2% | 89.2% | 84.2% | 77.7% | 
O=C(N/N=C/c1ccc(Br)o1)c1[nH]c2ccc(Br)cc2c1-c1ccccc1 | 3.4% (active) | 12.6% | -59.1% (active) | -34% (active) | 9.96% (active) | -21.3% (active) | -7.37% (active) | 4.07% (active) | -0.952% (active) | 
Cc1cccc(/C=C/c2ccc(NC(=S)NCCCCN(C)C)cc2)c1 | -79.6% (active) | -90.5% (active) | -84.5% (active) | -93.2% (active) | -89.8% (active) | -100% (active) | -83.7% (active) | -36.6% (active) | -16.1% (active) | 
Cc1nn(-c2ccccc2)c2nc(C)n(CC(=O)N/N=C/c3ccccc3O)c(=O)c12 | 38.1% | 13% | 30% | 13.2% | 32.8% | 14.6% | 97% | 25.7% | 22.8% | 
CN1CCN(C(=O)Oc2cc3c(c4ccccc24)[C@H](CCl)CN3C(=O)c2cc3cc(OCCCN4CCC4)ccc3[nH]2)[C@H]2CSSC[C@H]21 | -92.7% (active) | -38.3% (active) | -7.03% (active) | -11.4% (active) | 4.65% (active) | -11.6% (active) | -17.6% (active) | -25.8% (active) | -11.6% (active) | 
Cc1ccccc1Nc1nnc(-c2c[nH]c3ccccc23)o1 | -10.8% (active) | 20.1% | 33.8% | 33.8% | 60.2% | 39.5% | 101% | 10.5% | 9.88% (active) | 
COc1ccc(NC2=C(I)C(=O)C(C)=C(C)C2=O)cc1 | 56.9% | 25% | 17% | 46.1% | 155% | 30.4% | 113% | -11.1% (active) | -6.32% (active) | 
CS(=O)(=O)c1ccc(-n2nc(C(=O)NCc3ccccc3)cc2-c2ccc(Cl)cc2)cc1 | 92.9% | 68% | 80.8% | 56.5% | 104% | 91.3% | 124% | 58.6% | 59.4% | 

— PubChem BioAssay (NCI)
